# Experimental data published in PubChem BioAssay AID2293 (National Center for Advancing Translational Sciences (NCATS), 2010).
# Activity calls are given as the source filed them. The rule behind the calls is not given here.
# Target: Lysosomal alpha-glucosidase (Homo sapiens) (UniProt P10253)
# Assay: Direct Measure of the Activation of Acid alpha-Glucosidase Catalytic Rate
# Conditions: purified enzyme, 4MU-alpha-Glc conversion, LC-MS; at 37.5 µM; stronger effect = higher value
# Text: NIH Chemical Genomics Center [NCGC] NIH Molecular Libraries Probe Production centers Network [MLPCN] MLPCN Grant: 1R03MH084841-01 Assay Submitter (PI): Wei Zheng NCGC Assay Overview: Alpha-glucosidase is responsible for hydrolysis of terminal, non-reducing 1,4-linked alpha-D-glucose residues with release of alpha-D-glucose. It is a lysosomal hydrolase that is required for the degradation of a small percentage (1-3%) of cellular glycogen in human. Deficiency of this enzyme results in glycogen-storage disease type II (GSDII), also referred to as Pompe disease, an autosomal recessive disorder. Structurally normal glycogen is accumulated in lysosomes and cytoplasm in affected patients, primarily in muscle tissues. Excessive glycogen storage within lysosomes may interrupt normal functioning of other organelles and leads to cellular injury. In turn, this leads to enlargement and dysfunction of the entire organ involved (eg, cardiomyopathy and muscle weakness). It has reported that the improper folding and trafficking of alpha-glucosidase resulting from the genetic mutations may account for a significant number of Pompe patients. […]
# The catalysis rate of the 4MU-alpha-Gluc substrate by acid alpha-glucosidase was measured using LC-MS. […] (5) Add 50 ul stop solution (1M NaOH and 1M Glycine mixture, pH 10) (6) Run LC-MS and integrate peaks to quantitate amount of product
row,Compound,substrate conversion
1,CCCN1CNc2c(c(=O)[nH]c(=S)n2CCc2ccc(OC)c(OC)c2)C1,28% (active)

# Same assay, conditions: purified enzyme, 4MU-alpha-Glc conversion, LC-MS; conversion; at 5 µM; stronger effect = higher value
row,Compound,substrate conversion
1,CCCN1CNc2c(c(=O)[nH]c(=S)n2CCc2ccc(OC)c(OC)c2)C1,20%
